USP2a block – qHTS Assay for Inhibitors of Ubiquitin-specific Protease USP2a Using CHOP2 as the Reporter. Ubiquitin carboxyl-terminal hydrolase 2 (Homo sapiens), O75604. actives 0.01% (n = 330,000). USP2 core, Ub-CHOP2 coupled fluorogenic reporter, 485/531. Potency, µM (doses to about 38.3 µM), most hits filed as inhibitors
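Cell-free coupled assay: 10nM USP2 core preincubated 30min RT with compound in Tris-HCl pH 8.0/CaCl2/CHAPS buffer, then 25nM Ub-CHOP2 and 25nM reporter substrate; fluorescence (Ex 485/Em 531) read after 60min RT, normalized to NEM inhibition, concentration-response curves fitted.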
FBPA coupling cs – qHTS Assay for Inhibitors of Fructose-1,6-bisphosphate Aldolase from Giardia Lamblia: Coupling assay counterscreen; AID 2472, 2010; actives 0.67% (n = 290,000); activity change, negative = inhibition, % at 58.2 µM, hits read low; coupling enzyme system counterscreen, AmpLite Red fluorescence; in the data active = activity change below about -30%
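Fluorescence at 525 nm excitation and 598 nm emission measured inhibition of the coupled detection system without aldolase. Compounds (at 57.5 uM final) were preincubated 10 min at room temperature with coupling enzyme reagent before a 20 min substrate/AmpLite Red step.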
GALK inhibitor – qHTS Assay for Inhibitors of Human Galactokinase (GALK); P51570; Purified GALK, Kinase-Glo residual ATP luminescence; Potency, µM (doses to about 57.5 µM), most hits filed as inhibitors; actives 0.007% (n = 270,000)
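5 nM enzyme, 35 uM ATP, 100 uM galactose, 20 mM HEPES pH8.0, 5 mM MgCl2; 1 h RT; residual ATP by Kinase-Glo Plus luminescence, qHTS format.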
VDR inh – Inhibitors of the vitamin D receptor (VDR): qHTS; actives 0.93% (n = 400,000); VDR-SRC2-3 peptide fluorescence polarization, 2 h; AID 504847, 2011; Potency, µM, hits mostly inhibitors; Vitamin D3 receptor (Homo sapiens), P11473
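FP read-out; VDR + SRC2-3 coactivator peptide; 23 nl compound by pintool; 2 h RT incubation; reagents held at 4 deg C, protected from light.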
PLK1 PBD block – qHTS for Inhibitors of PLK1-PDB (polo-like kinase 1 - polo-box domain): Primary Screen | actives 2.8% (n = 360,000) | Plk1 PBD binding of FITC phosphopeptide, fluorescence polarization | Potency, µM, hits mostly inhibitors | Serine/threonine-protein kinase PLK1 (Homo sapiens), P53350 | AID 720504, 2013; also: series mostly up to about 57 µM; nearly all actives have a fitted effect of over 65% in size
Target sequence (P53350 whole entry, looked up, the tested form may be a part): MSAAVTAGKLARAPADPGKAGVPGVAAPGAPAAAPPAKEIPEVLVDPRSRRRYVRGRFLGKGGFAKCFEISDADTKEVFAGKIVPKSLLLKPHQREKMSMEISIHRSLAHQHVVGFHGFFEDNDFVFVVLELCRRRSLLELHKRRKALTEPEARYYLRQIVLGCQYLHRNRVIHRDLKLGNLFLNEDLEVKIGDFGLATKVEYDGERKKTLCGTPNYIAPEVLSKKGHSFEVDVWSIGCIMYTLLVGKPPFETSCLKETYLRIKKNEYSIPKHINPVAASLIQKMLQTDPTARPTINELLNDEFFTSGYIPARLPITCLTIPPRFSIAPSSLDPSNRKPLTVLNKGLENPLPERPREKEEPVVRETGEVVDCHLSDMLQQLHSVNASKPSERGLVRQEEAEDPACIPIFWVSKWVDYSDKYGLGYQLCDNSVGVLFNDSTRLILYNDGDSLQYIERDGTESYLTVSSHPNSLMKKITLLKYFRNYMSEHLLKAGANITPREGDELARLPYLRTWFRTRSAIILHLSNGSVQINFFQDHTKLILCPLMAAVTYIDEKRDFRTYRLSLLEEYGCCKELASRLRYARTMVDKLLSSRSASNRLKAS
USP1-UAF1 inh – Inhibitors of USP1/UAF1: Primary Screen | AID 743255, 2014 | recombinant USP1/UAF1, Ub-Rhodamine cleavage fluorescence | actives 0.23% (n = 390,000) | Ubiquitin carboxyl-terminal hydrolase 1 (Homo sapiens), O94782 | Potency, µM (titrated, usually from 57.1 µM), actives largely listed as inhibitors; also: nearly all actives have a fitted effect of over 60% in size
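High-throughput fluorogenic screen: 1nM USP1/UAF1 complex, Ub-Rho substrate 150nM final, 50mM HEPES pH 7.8 with 0.5mM EDTA, 0.1 mg/ml BSA, 1mM TCEP and 0.01% Tween-20.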
A number is an active result; 0 = inactive; ? = inconclusive; - = no result given; ! = repeats disagree. This is a sample that favours compounds with a hit; in the whole collection about 3.2% have one here. Unless noted, calls follow the shape of the dose curve; as a rule, active = well fitted curve in the direction sought with a large enough effect; inconclusive = small, poorly fitted or top-dose-only effect, or another doubt; inactive = no such curve, though single readings can be large; an effect the other way counts as inactive or inconclusive.

SMILES	USP2a block	FBPA coupling cs	GALK inhibitor	VDR inh	PLK1 PBD block	USP1-UAF1 inh
CCn1c2ccccc2c2cc(NC(=O)c3ccc(Br)o3)ccc21	0	0	0	50µM	?	0
O=C(/C=C/c1ccccc1)c1ccc(O)cc1O	-	0	-	25µM	-	-
CCCOc1ccc(OCCSc2ncccn2)cc1	0	0	0	0	0	0
O=c1c2ccccc2nc(-c2ccc(Cl)cc2)n1C1CCS(=O)(=O)C1 (stereo unspecified)	-	-	-	0	0	0
COCCn1c(C)cc(C(=O)CSc2ccc(NC(C)=O)cc2)c1C	0	0	0	0	?	0
O=c1[nH]sc2ccccc12	0	0	0	?	5.3µM	0
Cc1ccccc1-c1nccc(-n2ccnc2)n1	-	0	-	?	-	-
COc1cc2c(cc1NC(=O)Cc1ccc(C)cc1)oc1ccccc12	0	0	-	0	?	0
Cn1sc2ccccc2c1=O	-	-	-	-	4.7µM	0
C[C@H]1CN([C@@H](C)CO)C(=O)c2cc(NS(=O)(=O)c3ccc(Cl)cc3)ccc2O[C@@H]1CN(C)CC1CCCCC1	0	-	-	89µM	0	0
CCCS(=O)(=O)N1CCN(S(=O)(=O)c2ccccc2[N+](=O)[O-])CC1	0	0	0	0	0	0
O=C(CCNC(=O)c1ccc(Br)cc1)NCCCSc1ccccc1	0	-	-	0	0	0
CCOC(=O)CN1C(=O)C(=O)c2cccc(C)c21	0	-48	0	0	0	0
COC(=O)Nc1sc2c(c1C(N)=O)CCC(C)C2 (stereo unspecified)	0	0	0	0	?	0
Cc1c(C(=O)NN)sc(-c2ccccc2)c1C#N	0	0	0	0	0	0
COC(=O)c1ccccc1NC1=C/C(=N\S(=O)(=O)c2ccc(C(=O)O)cc2)c2ccccc2C1=O	0	-48	?	25µM	?	13µM
C=CCOC(=O)/C(=C\c1cccc2ccccc12)NC(=O)c1ccccc1	0	0	-	0	0	0
CC(NCC(O)COCc1ccc(Cl)cc1)c1ccccc1 (stereo unspecified)	0	0	0	0	0	0
N#Cc1c(NC(=O)CSc2nc(-c3ccccc3)cc(C(F)(F)F)n2)sc2c1CCC2	0	0	0	0	?	0
CCOC(=O)C1=C(C)N=C2c3ccccc3C(=O)C2C1c1ccc(Cl)cc1 (stereo unspecified)	0	0	-	0	0	0
CNc1nc(N/N=C/c2ccc([N+](=O)[O-])cc2)nc(Nc2ccccc2)n1	0	0	0	?	26.7µM	0
C/C(CC(=O)Nc1ccc(N(C)C)cc1)=N\NC(=O)c1ccc([N+](=O)[O-])cc1Cl	0	0	0	79µM	21µM	0
CC(C)[C@H](NC(=O)C1CCN(S(=O)(=O)c2ccc(F)cc2)CC1)C(=O)NCc1ccco1	0	-	0	0	26.7µM	0
Cc1ccc(-c2cc(-c3ccc(F)cc3)c(C#N)c(N)n2)o1	0	0	-	?	?	0
C[C@@H]1CN([C@H](C)CO)C(=O)CCCn2nncc2CO[C@H]1CN(C)S(=O)(=O)c1cn(C)cn1	-	-	-	-	0	0
SMILES	USP2a block	FBPA coupling cs	GALK inhibitor	VDR inh	PLK1 PBD block	USP1-UAF1 inh
COc1ccc(/C=C2\N=C(C)OC2=O)cc1OC(C)=O	0	0	0	50.1µM	0	0
COc1ccc(OCC(=O)Nc2ccc3c(c2)nc(CCN2CCN(C)CC2)n3C)cc1	0	-	0	?	24µM	0
CN[C@@H]1[C@H](O[C@@H]2O[C@H](C)[C@@](O)(CO)[C@H]2O[C@H]2[C@H](O)[C@H](O)[C@H](N=C(N)N)[C@@H](O)[C@@H]2N=C(N)N)O[C@@H](CO)[C@H](O)[C@H]1O	-	0	-	50µM	-	-
CCOc1cc(CNCCO)ccc1OCC(=O)NC(C)(C)C	0	0	0	0	24µM	0
Oc1c(Cl)cc(Oc2cc(Cl)c(O)c(CN3CCOCC3)c2)cc1CN1CCOCC1	-	-	-	0	0	0
NC1=C(Cl)C(=O)c2ccc(S(N)(=O)=O)cc2C1=O	-	-	-	0	0	1.3µM
CN(C)C(=O)c1cc(C(=O)c2ccccc2C(F)(F)F)c[nH]1	0	0	0	0	27µM	?
CC(CCc1ccccc1)NS(=O)(=O)c1ccc(Cl)c(C(=O)O)c1 (stereo unspecified)	0	0	0	?	23.8µM	0
O=c1c2cc(C(F)(F)F)ccc2sn1-c1ccccc1	-	-	-	-	2.67µM	?
Cc1[nH]nc2c1C(c1ccsc1)C(C#N)=C(N)O2 (stereo unspecified)	0	0	0	0	?	0
COc1ccc(C(=O)C2CCCN(C(=O)c3ccc(C(C)=O)s3)C2)c(C)c1 (stereo unspecified)	0	0	-	0	29.9µM	0
Cc1ccc(S(=O)(=O)c2c(COC(=O)c3ccc(Cl)cc3)c(-c3ccccc3)nn2C)cc1	0	0	0	0	0	0
Cc1ccc(C)c(OC2=NS(=O)(=O)c3ccccc32)c1	0	0	0	0	12µM	0
CCc1cc(C(=O)c2ccccc2OC)c(N)s1	0	0	0	0	0	0
Cc1sc(NC(=O)c2cc(-c3ccccc3)nc3ccccc23)c(C(N)=O)c1C	0	0	0	0	0	0
Cc1cc(SCC(=O)N/N=C/c2ccco2)nc2ccccc12	0	-32	0	0	0	0
c1cc2c(cnc3cscc32)s1	0	0	0	0	0	0
Cc1cccc(C2(c3cccc(C)c3)CC2C(=O)NCC2CCCO2)c1 (stereo unspecified)	0	0	0	?	27µM	0
Cn1c(=O)c2cc(S(=O)(=O)NC(Cc3ccccc3)C(=O)NCC3CCCO3)ccc2n(C)c1=O (stereo unspecified)	0	0	0	0	0	0
CC1NC(=O)c2ccccc2-n2c1nc1cc(F)ccc1c2=O (stereo unspecified)	0	-	-	-	-	-
CC[C@H]1[C@@H]2C=C[C@@H]3[C@H]4C/C=C\C(=O)NCCC[C@@H]5NC(=O)C(=C5O)C(=O)CC[C@@H]4C[C@@H]3[C@H]2C[C@H]1C	-	0	-	40µM	-	-
CCOC(=O)c1sc(NC(=O)c2cc(-c3ccc(C)cc3)nc3ccccc23)c(C#N)c1C	0	0	0	79µM	2.7µM	0
CC(C)=CCC/C(C)=C/CC/C(C)=C/CC/C(C)=C/CC1=C(C)C(=O)c2ccccc2C1=O	0	-34	0	?	0	0
COCCNc1nc(-c2c(C)noc2C)nc2ccccc12	-	0	-	0	-	-
OC1(c2cccc(C(F)(F)F)c2)CCNCC1	0	0	0	0	0	0
SMILES	USP2a block	FBPA coupling cs	GALK inhibitor	VDR inh	PLK1 PBD block	USP1-UAF1 inh
CN(C)c1ccc(NC(=S)c2ccccn2)cc1	0	0	-	0	13µM	0
CC(C)c1ccc(NC(=S)Nc2ccc3cn[nH]c3c2)cc1	0	0	0	0	0	0
CC(=O)c1cccc(NC(=O)c2sc3nc4n(c(=O)c3c2C)CCCC4)c1	0	0	0	0	23.8µM	0
COc1cc(OC)c2c(c1)OC(=O)CC2c1ccccc1OC (stereo unspecified)	-	0	-	0	-	-
O=C(O)C1C2C=CC(C2)C1C(=O)NCc1ccc(Cl)c(Cl)c1 (stereo unspecified)	0	0	0	0	0	0
O=C(CSc1ncn[nH]1)Nc1cc(S(=O)(=O)N2CCCC2)ccc1Cl	0	0	0	0	30µM	0
CCOC(=O)c1c(NC(=O)COc2ccccc2Br)sc2c1CCCCC2	-	-	-	89.1µM	-	0

Assay outcomes deposited in PubChem by National Center for Advancing Translational Sciences (NCATS).
